Reference: PubChem BioAssay AID1903 (Southern Research Specialized Biocontainment Screening …, 2009)
The whole screen tested about 310,000 compounds, of which about 1,200 (0.39%) were called active. The rule behind the calls is not given here. Only a sample is shown. Results with a measured potency or affinity are listed apart.

Target: Large T antigen (Simian virus 40) (UniProt P03070)
Experiment: SV40 large T antigen inhibitors, biochemical (AID 1903)
Settings: SV40 large T antigen ATPase/helicase inhibition assay; at 20 µM; hits give high values

Chain of Large T antigen (Simian virus 40) (P03070 whole entry, looked up): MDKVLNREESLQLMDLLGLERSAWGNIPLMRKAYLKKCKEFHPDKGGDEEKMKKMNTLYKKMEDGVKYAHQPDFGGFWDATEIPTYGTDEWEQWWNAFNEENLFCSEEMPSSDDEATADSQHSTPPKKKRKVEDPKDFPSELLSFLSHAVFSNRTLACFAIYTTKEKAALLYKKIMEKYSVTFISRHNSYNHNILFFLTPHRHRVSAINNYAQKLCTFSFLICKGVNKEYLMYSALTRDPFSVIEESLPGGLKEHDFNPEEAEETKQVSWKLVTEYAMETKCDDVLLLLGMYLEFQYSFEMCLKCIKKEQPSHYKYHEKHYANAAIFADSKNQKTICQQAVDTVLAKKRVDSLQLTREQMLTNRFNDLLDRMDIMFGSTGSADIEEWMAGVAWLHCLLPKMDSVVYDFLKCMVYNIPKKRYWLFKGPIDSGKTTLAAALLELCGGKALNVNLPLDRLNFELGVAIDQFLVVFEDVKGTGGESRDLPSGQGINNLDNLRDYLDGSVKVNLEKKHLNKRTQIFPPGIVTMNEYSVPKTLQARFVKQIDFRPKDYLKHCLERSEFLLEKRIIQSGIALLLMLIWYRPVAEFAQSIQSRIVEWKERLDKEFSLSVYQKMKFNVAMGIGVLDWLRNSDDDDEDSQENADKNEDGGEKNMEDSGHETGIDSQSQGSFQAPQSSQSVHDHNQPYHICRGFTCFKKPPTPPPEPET

inhibition, inactive:
CCCN(CC(=O)Nc1ccc(Cl)cc1Cl)Cc1cc(=O)n2ccsc2n1 -0.76%
COc1ccc(C(=O)NCc2nnc(SCC(=O)Nc3nnc(C)s3)o2)cc1 11.2%
Cc1ccc(S(=O)(=O)NCC(=O)N(CC(=O)NC2CCCC2)c2ccc3c(c2)OCCO3)cc1 6.71%
CCOc1c(C)cnc2c1c(=O)n(Cc1c(F)cccc1Cl)c(=O)n2C 18.6%
COc1ccc(N2Nc3n[nH]c(N)c3N2)cc1 34.9%
CCOc1ccc(N2C(N)=NC(N)=NC2(C)C)cc1 2.99%
COc1ccc(NC2=CC(c3ccc(OC)cc3)N(c3ccc(OC)cc3)C2=O)cc1 (centres undefined) 11.9%
Cc1cc(NS(=O)(=O)c2cccs2)no1 -2.38%
CC(=O)Nc1cccc(NC(=O)CSc2ncc(C(=O)Nc3ccccc3)c(=O)n2C)c1 19.6%
Fc1ccccc1COc1ccc(Br)cc1CNCC1CCCO1 (centres undefined) 4.34%
Cc1cccc(N2C(=O)c3ccc(Br)cc3C2=O)n1 8.73%
Cc1cccc(N2C(=O)c3ccccc3C2=O)n1 4.5%
Cc1csc(NC(=O)c2cc(=O)[nH]c3ccccc23)n1 5.64%
CN(C)S(=O)(=O)c1ccc(Cl)c(NC(=O)CN2CCNC(=O)C2)c1 5.76%
Cc1ccc(C)c(NC(=O)C(Sc2nc3ccccc3c(=O)n2CC(C)C)c2ccccc2)c1 (centres undefined) 4.6%
COc1ccc(C)cc1CN1C(=O)c2ccccc2C1=O 2.66%
COc1ccc(C=O)cc1CN1C(=O)c2ccccc2C1=O 0.06%
COc1ccc(CN2CC(C(=O)N3CCOCC3)CC2=O)cc1 (centres undefined) 13.7%
Cc1c(NC(=O)c2ccc(-c3ccc([N+](=O)[O-])cc3Cl)o2)c(=O)n(-c2ccccc2)n1C 7.53%
O=C1NC(=S)S/C1=C/c1ccc(OC(=O)c2ccco2)cc1 12%
CCS(=O)(=O)C1=NN2C(=N)/C(=C\c3ccc(SCc4ccco4)o3)C(=O)N=C2S1 59.6%
O=C(O)CN1C(=O)/C(=C/c2ccc(SCc3ccccc3)o2)SC1=S 12.4%
CC1=NN2C(=N)/C(=C\c3ccc(SCc4ccccc4)o3)C(=O)N=C2S1 15.7%
CCC1=NN2C(=N)/C(=C\c3ccc(SCc4ccco4)o3)C(=O)N=C2S1 0.38%
N=C1/C(=C\c2ccc(SCc3ccccc3)o2)C(=O)N=C2SC=NN12 -0.34%
Cc1ccc(-c2nnc(SC(C)C(=O)NCC3CCCO3)nc2-c2ccc(C)cc2)cc1 (centres undefined) 7.01%
Cn1c(=O)n(CCOc2ccc(Cl)cc2Cl)c2ccccc21 24.1%
O=C(COC(=O)c1ccccc1Oc1ccccc1)NC1CCS(=O)(=O)C1 (centres undefined) 2.91%
COc1ccc(C2c3sc(=O)[nH]c3SCC2C(N)=O)cc1 (centres undefined) 12.6%
CCCCOP(=O)(c1ccc(N(C)C)cc1)C(O)c1ccccc1F (centres undefined) 0.81%
O=C(CN(C(=O)CCC(=O)Nc1ccccn1)c1cccc(F)c1)NCc1ccc2c(c1)OCO2 5.37%
CCCNC(=O)N[C@@H](CCSC)C(=O)OC 1.19%
N#C/C(=C\c1ccccc1Cl)C(=O)NC(=O)Oc1ccccc1 23.3%
CCCCCc1nc2c(c(=O)c3ccccc3n2C)c(=O)n1Cc1ccc(OC)cc1 6.54%
c1ccc(-n2cc(CN3CCCC(CN4CCCC4)C3)c(-c3ccc4c(c3)OCO4)n2)cc1 (centres undefined) 0.36%
CC(=O)c1cccc(NC(=O)CCNC(=O)c2ccccc2Cl)c1 7.59%
O=C(N/N=C(\c1ccccc1)c1cccnc1)c1ccc(O)cc1 14.2%
O=C(N/N=C(\c1ccccc1)c1cccnc1)c1cccc(F)c1 8.05%
CCOC(=O)C1CCCN(C(=O)c2cn(CC)c3ccc(S(=O)(=O)N(C)C)cc3c2=O)C1 (centres undefined) 12.6%
Cc1c(Cl)cccc1NC(=O)Cn1cnc(S(=O)(=O)N2CCCC2)c1 12.7%
CC(NC(=S)Nc1ccc(Cl)cc1)C(c1ccccc1)N1CCOCC1 (centres undefined) 8.17%
CC[n+]1c(C)sc2cc(OC)ccc21 8.13%
COc1ccc2sc(C)[n+](C)c2c1 11.2%
Cn1c(SCC(=O)Nc2ccc3c(c2)OCCO3)nnc1-c1cccnc1 -0.17%
COc1ccccc1N1CCN(/N=C/c2cccc(O)c2)CC1 7.2%
COc1ccc(/C=N/N2CCN(c3ccccc3OC)CC2)cc1OC 6.87%
c1ccc(C2=Nn3c(nnc3-c3ccco3)SC2)cc1 10.2%
Fc1ccc(C2=Nn3c(nnc3-c3ccco3)SC2)cc1 9.39%
CN1N=C(C(=O)N2CCCC(C(=O)c3cccc(C(F)(F)F)c3)C2)CCC1=O (centres undefined) 2.73%
CCOc1ccccc1/C=N/n1c(COc2ccccc2)n[nH]c1=S 14.8%
CCN(CC)c1ccc(/C=c2\sc3nc4ccccc4n3c2=O)c(O)c1 11.3%
O=c1/c(=C/c2ccc(O)c([N+](=O)[O-])c2)sc2nc3ccccc3n12 9.09%
O=C(O)COCC(=O)Nc1ccc(-n2cnnn2)cc1 3.06%
C/C(=N\NC(=O)Cn1cc([N+](=O)[O-])cn1)c1ccco1 -0.91%
C/C(=N\NC(=O)c1cccc(N/N=C(\C)c2ccc([N+](=O)[O-])cc2)c1)c1ccc([N+](=O)[O-])cc1 7.03%
C/C(=N\NC(=O)c1ccc([N+](=O)[O-])cc1)c1cccc([N+](=O)[O-])c1 6.04%
C/C(=N\NC(=O)Cn1nc(C)c([N+](=O)[O-])c1C)c1ccc(O)cc1 34.5%
CC1(C)C2CCC(C2)C1(C)NC(=O)CNCc1cccs1 (centres undefined) 5.5%
Cc1cccc(CS(=O)(=O)Cc2ccc(C(=O)NC(C)c3ccccc3)o2)c1 (centres undefined) 2.72%
Cc1onc(-c2ccccc2)c1C(=O)Nc1ccc(S(=O)(=O)N2CCCC2)cc1 4.98%
COc1cc(/C=C/C(=O)CC(=O)/C=C/c2ccc(O)c(OC)c2)ccc1O 17.5%
N#C/C(=C\c1ccc(O)c(Br)c1)C(=O)N1CCCCC1 9.59%
COc1ccc(C=C(C(C)=O)C(C)=O)cc1OC 16.2%
N#C/C(=C\c1cccc(O)c1)C(=O)N1CCCCC1 13.5%
CC(=O)C1C(c2ccncc2)NC(=O)NC1(O)C(F)(F)F (centres undefined) 18.7%
Cn1/c(=N/NC(=O)c2ccccc2Br)sc2ccccc21 5.44%
CCOCCn1c(=NC(=O)CSCC(=O)Nc2cc(C)on2)sc2cc(OC)ccc21 -3.67%
Cc1ccc(S(=O)(=O)N(C)CC(=O)N2CCOCC2)cc1 0.93%
OCCN(C=NC1=NN(c2cccc(C(F)(F)F)c2)CC1)CCO 29.5%
CCN(C=NC1=NN(c2cccc(C(F)(F)F)c2)CC1)CC 22.2%
O=C(N/N=C/c1ccc2c(c1)OCO2)c1ccccn1 9.83%
Cc1ccc(S(=O)(=O)c2nc(-c3ccccc3Cl)oc2N(C)C)cc1 -3.31%
O=C(CCc1c[nH]c2ccccc12)OCC(=O)N1CCN(S(=O)(=O)c2ccccc2)CC1 10.9%
COc1cnc(-c2ccccn2)nc1Oc1ccccc1Cl 5.1%
COc1cnc(-c2ccccn2)nc1Oc1ccc(Cl)cc1 11.2%
Cc1c(C(=O)N2CCOCC2)c(S(=O)(=O)Nc2cccc(C#N)c2)c(C)n1C 5.47%
CCOc1cc(CNc2ccc(N3CCCC3)cc2)cc(Cl)c1OC 12.8%
COc1cc(CNc2ccc(N3CCOCC3)cc2)cc(Br)c1OC 29.9%
CCOc1c(Cl)cc(CNc2ccc(N3CCCC3)cc2)cc1OC 21.6%
CCOc1cc(CNc2ccc(N3CCOCC3)cc2)cc(Br)c1OCC 36.3%
CCOc1cc(C(=O)Nc2ccc(N3CCN(C(C)=O)CC3)cc2)cc(OCC)c1OCC -4.85%
COc1cc(CNc2ccc(N3CCN(C(C)=O)CC3)cc2)ccc1OCc1ccc(F)cc1 19.5%
COc1ccc(N(CC(=O)O)S(=O)(=O)c2cccnc2)cc1 9.79%
Cn1cnc(S(=O)(=O)N2CCN(C(c3ccc(F)cc3)c3ccc(F)cc3)CC2)c1 11.7%
COC(=O)c1ccc(C(=O)N2CCCC(Nc3ccc(F)c(F)c3)C2)cc1 (centres undefined) 13.5%
COc1cccc(NC(=S)NN=C2CCC(C(C)(C)C)CC2)c1 (centres undefined) 4.61%
N#C/C(=C\c1cccc(Cl)c1)C(=O)c1ccccc1 45.6%
CCOC(=O)/C(C#N)=C\c1ccc(O)c(OC)c1 36.3%
COc1cc(/C=C(\C#N)C(=O)c2c[nH]c3ccccc23)cc(OC)c1O 24.5%
N#C/C(=C/c1ccc(O)c(O)c1)C(=O)NCc1ccc(Cl)cc1 35%
O=S(=O)(c1ccc2oc3ccc(S(=O)(=O)N4CCCCC4)cc3c2c1)N1CCCCC1 -0.2%
CC1CCC(NC(=O)CNC(=O)Cc2cccc3ccccc23)CC1 (centres undefined) -1.39%
Cc1ccc(NCN2C(=O)C3C4C=CC(C4)C3C2=O)cc1 (centres undefined) 5.54%
O=C1C2C3C=CC(C3)C2C(=O)N1CNc1ccc(O)cc1 (centres undefined) 37.4%
